Reference: PubChem BioAssay AID493170 (National Center for Advancing Translational Sciences (NCATS), 2011)
Inconclusive results are not listed. Calls of active or inactive are those of the source. Calls follow the shape of the dose curve; as a rule, active = well fitted inhibition curve with a large enough effect; inconclusive = small, poorly fitted or top-dose-only effect, or effect the other way; inactive = flat fitted curve, though single readings scatter.
% is scaled to controls: 0 for no effect and ±100 for the full control effect; potency is read from the fitted curve at half-maximal effect.
Also: nearly all actives have a fitted effect of over 50% in size.

Each compound was assayed against Ubiquitin carboxyl-terminal hydrolase 2 (Homo sapiens) (UniProt O75604) (assay: Ub-rhodamine 110 based assay for inhibitors Ubiquitin-specific Protease USP2a). Details: USP2a Ub-rhodamine110 cleavage, fluorescence; series mostly up to 38.3 µM; activity change, negative = inhibition: at the top concentration.
Chain of Ubiquitin carboxyl-terminal hydrolase 2 (Homo sapiens) (O75604 whole entry, looked up): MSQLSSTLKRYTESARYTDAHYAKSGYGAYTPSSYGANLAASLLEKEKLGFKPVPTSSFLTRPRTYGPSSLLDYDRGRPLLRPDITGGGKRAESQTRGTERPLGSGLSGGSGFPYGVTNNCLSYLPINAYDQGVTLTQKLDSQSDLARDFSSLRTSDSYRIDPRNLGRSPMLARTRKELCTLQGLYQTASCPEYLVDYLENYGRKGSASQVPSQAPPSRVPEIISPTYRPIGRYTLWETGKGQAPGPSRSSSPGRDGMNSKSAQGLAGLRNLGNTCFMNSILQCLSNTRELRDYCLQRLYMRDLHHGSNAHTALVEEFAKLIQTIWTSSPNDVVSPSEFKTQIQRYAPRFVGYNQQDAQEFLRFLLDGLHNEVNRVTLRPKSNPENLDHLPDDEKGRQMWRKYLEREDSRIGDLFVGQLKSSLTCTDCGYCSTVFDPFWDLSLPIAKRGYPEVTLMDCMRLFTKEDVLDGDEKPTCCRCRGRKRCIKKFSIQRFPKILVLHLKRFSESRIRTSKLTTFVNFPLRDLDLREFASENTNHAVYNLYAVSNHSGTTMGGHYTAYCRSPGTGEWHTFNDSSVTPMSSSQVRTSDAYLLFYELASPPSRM
Method in brief: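 5 nM USP2a preincubated with compounds for 30 min at RT in 20 mM Tris-HCl pH 8.0, 2 mM CaCl2, 2 mM beta-mercaptoethanol, 0.05% CHAPS. Cleavage of 150 nM Ub-rhodamine 110 read kinetically (Ex 485/Em 531) for 7 min.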
With N#Cc1cccc(C(=O)N(CCc2ccccc2)Cc2cccs2)c1 the “activity change, negative = inhibition” value was -2.85% (inactive). In the case of O=C(CN1C(=O)/C(=C2\SC(=S)N(CCS(=O)(=O)O)C2=O)c2ccccc21)Nc1cccc(Br)c1, the Potency is reported as 5.62 µM (active). For COc1ccc(-c2nc(Cn3c(SCc4ccc(F)cc4)nc4ccncc43)c(C)o2)cc1OC, the “activity change, negative = inhibition” value was 3.48% (inactive). For O=C(Nc1ncccc1Cl)c1cccc(F)c1, the “activity change, negative = inhibition” value was 3.44% (inactive). With O=S(=O)(NC1CCSc2ccccc21)c1ccccc1 (stereo not drawn) the “activity change, negative = inhibition” value was -10.3% (inactive). O=C1NC(=Nc2ccccc2)S/C1=C\C=C\c1ccco1 was tested, and the Potency was 5.62 µM (active). With O=C1CCCc2nc(N3CCN(c4ccccc4)CC3)ncc21 the “activity change, negative = inhibition” value was -18.7% (inactive). C=CCSC1=N/C(=C\C=C\c2ccco2)C(=O)S1 was tested, and the Potency was 10 µM (active). In the case of C=CC#CC[N+]1(CC#Cc2ccccc2)CCOCC1, the “activity change, negative = inhibition” value is reported as -18.5% (inactive). O=C(O)C1Nc2c(O)cc(Cl)c([N+](=O)[O-])c2C2C=CCC12 (stereo not drawn) was tested, and the Potency was 3.98 µM (active). In the case of O=C(CSCCO)Nc1cccc2ccccc12, the “activity change, negative = inhibition” value is reported as -9.63% (inactive). In the case of Cc1n[nH]c(C)c1S(=O)(=O)N1CCCC(C(=O)Nc2nccs2)C1 (stereo not drawn), the “activity change, negative = inhibition” value is reported as 19.5% (inactive). For Cc1ccc([C@H]2C(C(=O)O)=CC[C@@H](c3ccc(Cl)cc3)N2S(=O)(=O)c2ccc(C)cc2)cc1, the Potency was 11.2 µM (active). For Cc1ccc(C(=O)c2coc3c2C(=O)C(=O)c2ccccc2-3)cc1, the “activity change, negative = inhibition” value was -29.4% (inactive). With O=C(c1ccc(CS(=O)(=O)c2ccc(Br)cc2)o1)N1CCCC1 the “activity change, negative = inhibition” value was -8.3% (inactive). COC(=O)N/N=C\c1cc(Br)ccc1OCc1ccccc1 was tested, and the “activity change, negative = inhibition” value was -10.6% (inactive). With Oc1ccccc1/C=N/Nc1ncc(Br)cn1 the “activity change, negative = inhibition” value was 1.75% (inactive). For COc1ccc(CCN2CC(C#N)=C3c4cc(OC)c(OC)cc4CCN3C2)cc1OC, the “activity change, negative = inhibition” value was -14.6% (inactive).
